From PubChem BioAssay AID624133 (Broad Institute, 2012)
Hit rate of the full screen: of about 1,600 compounds, about 1,300 (81%) were called active. How the calls were made is not given here. The set was probably picked from earlier hits. These entries were drawn from the full list. Potency and affinity values are given separately.

Assay: non-specific 3'UTR reporter inhibition in Clone20-Shn3RL – cell-based, Renilla luciferase, cherry-picked, counter-screen for Shn3 inhibitor project, dose response (AID 624133);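 further: 0% = neutral control wells and -100% = positive control wells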
Details: Clone20-Shn3RL cells, Renilla luciferase luminescence, 24 h; at 35 µM (top of the series) unless noted
In the case of CN(C)c1ccc(/C=C/c2ccc3ccccc3n2)cc1, the activity change, negative = inhibition is reported as 117%.
Compound Fc1ccccc1N1CCN(Cc2nc(-c3ccccc3)no2)CC1 has an activity change, negative = inhibition of -87.1%.
Work on O=C(Nc1ccc([N+](=O)[O-])cc1)C(=O)Nc1cccc(C(=O)O)c1 yielded an activity change, negative = inhibition of 43.3%.
COc1ccc(NS(=O)(=O)c2ccc(-c3cnc(C4CC4)o3)cc2)cc1OC showed an activity change, negative = inhibition of 40%.
Cc1oc(=O)c(NC(=O)c2ccc(Cl)cc2)cc1C(=O)c1ccccc1 gave an activity change, negative = inhibition of -75%.
Work on O=C(CN1C(=O)c2ccccc2S1(=O)=O)c1ccc(Cl)cc1Cl yielded an activity change, negative = inhibition of -103%.
Compound O=C(CN1C(=O)c2ccccc2S1(=O)=O)c1ccc2c(c1)OCCCO2 has an activity change, negative = inhibition of -16.7%.
CC1CCN(C(=O)c2ccc(N3C(=O)C4CCC(C)CC4C3=O)cc2)CC1 (stereo not given) showed an activity change, negative = inhibition of 27.8%.
CCN(CC)C(=O)[C@H]1C[C@H](CC(=O)NC/C=C(\C)CCC=C(C)C)C(=O)N2CCc3c([nH]c4cc(CCC(=O)N(C)C)ccc34)[C@]12C showed an activity change, negative = inhibition of -16.7%.
With COc1ccc(C(=O)NNC(=O)c2cccc(S(=O)(=O)N3CCOCC3)c2)cc1 the activity change, negative = inhibition was 19.6%.
Compound O=C(Nc1nc(-c2ccccc2)cs1)C1CCCCN1S(=O)(=O)c1ccccc1 (stereo not given) has an activity change, negative = inhibition of -104%.
With O=C(O)C1(Nc2ccccc2Cl)CCCC1 the activity change, negative = inhibition was -15%.
Compound Cc1cc(C(=O)Cn2cnc3cc(F)ccc3c2=O)c(C)n1C1CC1 has an activity change, negative = inhibition of -16.7%.
With Cc1ccc(C(=O)Nc2ccc3c(c2)C(=O)N(CC2CCCO2)C3=O)cc1 (stereo not given) the activity change, negative = inhibition was 80%.
Work on CC(C)NCC(O)COc1cccc2ccccc12 (stereo not given) yielded an activity change, negative = inhibition of -29%.
For COc1ccc(S(=O)(=O)N2CCOCC2)cc1NC(=O)COC(=O)CC1CC2CCC1C2 (stereo not given), the activity change, negative = inhibition was 50%.
Compound COc1cc(NS(=O)(=O)c2ccc(C)cc2C)cc(OC)c1OC has an activity change, negative = inhibition of -27.3%.
For CCCC(c1nnnn1Cc1ccc(OC)cc1)N1CCN(c2ccccc2)CC1 (stereo not given), the activity change, negative = inhibition was 117%.
C=CCOC(=O)C1=C(C)N=C2SCCC(=O)N2C1c1cccs1 (stereo not given) showed an activity change, negative = inhibition of -29.2%.
CCO[C@@H]1OC(C(=O)NC2CC2)=C[C@H](c2coc3ccccc3c2=O)[C@H]1CCCO showed an activity change, negative = inhibition of 120%.
Cc1ccc(S(=O)(=O)N2CCCCC2)cc1NS(=O)(=O)c1ccccc1F showed an activity change, negative = inhibition of 200%.
With COc1ccccc1C(=O)Nc1nc2ccccc2[nH]1 the activity change, negative = inhibition was 43.3%.
COc1ccc(N(C)C(=O)c2ccc3snnc3c2)cc1 gave an activity change, negative = inhibition of -52.1%.
Compound CN(C)c1ccc(/C=C/c2nc3ccccc3s2)cc1 has an activity change, negative = inhibition of 27.8%.
With O=C1CCc2cccc(O)c2N1 the activity change, negative = inhibition was -23.2%.
Compound Cc1c(CCOC(=O)CC23CC4CC(CC(C4)C2)C3)sc[n+]1CC(=O)c1ccc(Br)cc1 has an activity change, negative = inhibition of -59.3%.
CN(C)CCN1C(=O)c2cccc3cc([N+](=O)[O-])cc(c23)C1=O showed an activity change, negative = inhibition of 310%.
CSc1cccc(NC(=O)N2CCCC(CNS(=O)(=O)Cc3ccccc3)C2)c1 (stereo not given) gave an activity change, negative = inhibition of 62.5%.
Compound CCN(CC)c1ccc2c(c1)oc(=O)c1c(Cl)cc(=O)oc12 has an activity change, negative = inhibition of -33.3%.
Cc1cccc(N2CCN(C(=S)Nc3ccc4nc(N5CCN(C)CC5)cc(C)c4c3)CC2)c1C showed an activity change, negative = inhibition of 22.7%.
Work on O=c1c2ccccc2c(C=Nc2ccccc2O)c(O)n1-c1nccs1 yielded an activity change, negative = inhibition of -2.5%.
In the case of Cc1ccc(-c2cn3cc(C)ccc3n2)cc1, the activity change, negative = inhibition is reported as 10%.
For CC(C)CC(NC(=O)c1ccc(Cl)cc1)C(=O)OCC(=O)c1ccc2c(c1)NC(=O)CO2 (stereo not given), the activity change, negative = inhibition was -16.7%.
Compound CN1CCN(c2ccc(-c3ccc4ccccc4n3)cc2)CC1 has an activity change, negative = inhibition of -31.9%.
Compound CC(C)(C)n1nnnc1C(c1cccs1)N1CCCC2(CCCCC2)C1 (stereo not given) has an activity change, negative = inhibition of 54.2%.
Work on O=C(CSc1nc(C(F)(F)F)cc(=O)[nH]1)N1CCCC1 yielded an activity change, negative = inhibition of 231%.
In the case of CC(=O)N(CCc1ccccc1)c1ccc2c(c1)C1CC2CCN1C(=O)OCc1ccccc1 (stereo not given), the activity change, negative = inhibition is reported as -90.9%.
COc1ccc(NS(=O)(=O)c2ccc(N3CCOCC3)c(N)c2)cc1 gave an activity change, negative = inhibition of -21.1%.
In the case of COc1ccc(NS(=O)(=O)c2cccc(NC(=O)c3ccc(S(=O)(=O)N4CCCCCC4)cc3)c2)cc1, the activity change, negative = inhibition is reported as 11.9%.
C=CCn1c(C)cc(C2=NNC(=NCC)SC2)c1C showed an activity change, negative = inhibition of -16.7%.
NC(=O)NC(CC(=O)NCCc1ccccn1)c1ccccc1Cl (stereo not given) showed an activity change, negative = inhibition of -110%.
Work on S=c1[nH]nc(COc2cccc3ccccc23)n1Cc1ccccc1 yielded an activity change, negative = inhibition of -87.5%.
With CC(C)(C)C(=O)Nc1ccc(NC(=O)c2ccco2)nc1 the activity change, negative = inhibition was 8.33%.
With CCOC(=O)C1=C(C)N(CCCC(=O)O)C(=O)NC1c1ccc2ccccc2c1 (stereo not given) the activity change, negative = inhibition was -30%.
Compound Cc1ccc(C(=O)N2CCN(C)CC2)cc1S(=O)(=O)N1CCCCCC1 has an activity change, negative = inhibition of 65.3%.
With CCN(CC)C(=S)Sc1c(-c2ccccc2)c2cc(Cl)ccc2[nH]c1=O the activity change, negative = inhibition was 16.7%.
CC(C)(C)C(=O)Nc1cc2nn(-c3ccccc3)nc2cc1Cl gave an activity change, negative = inhibition of 52.1%.
Compound COc1ccc(OC)c(NC(=O)COC(=O)c2c3c(nc4ccccc24)CCCC3)c1 has an activity change, negative = inhibition of 40%.
COc1cc(Nc2nc(-c3ccccc3)c3cc(C)ccc3n2)cc(OC)c1OC showed an activity change, negative = inhibition of 16.7%.
For Cc1ccc(S(=O)(=O)N2CCC3(CC2)OCCN3S(=O)(=O)c2c(C)cc(C)cc2C)cc1, the activity change, negative = inhibition was -13.6%.
Compound O=C(CSc1nc2[nH]ncc2c(=O)[nH]1)Nc1ccccc1C(F)(F)F has an activity change, negative = inhibition of -108%.
In the case of Cc1csc(=O)n1CCC(=O)N(C)Cc1c(F)cccc1Cl, the activity change, negative = inhibition is reported as 75%.
Compound CN(C)c1ncnc2c1C(c1ccccc1)C(C)(C)O2 (stereo not given) has an activity change, negative = inhibition of -22.2%.
O=C(OCc1ccccc1)N(CCCCN(CCCNCc1ccccc1)C(=O)OCc1ccccc1)CCCNCc1ccccc1 showed an activity change, negative = inhibition of 20%.
Work on COc1ccc(-c2noc(CCCCC(=O)N3CCN(c4cc(C)ccc4C)CC3)n2)cc1 yielded an activity change, negative = inhibition of -30%.
Work on C=CC[C@H](CC(=O)N(CCO)Cc1ccccc1)C(=O)NC[C@H](OC(=O)[C@@H](CC=C)Cc1ccc(F)cc1)c1ccccc1 yielded an activity change, negative = inhibition of -75%.
CCS(=O)(=O)c1ccc2oc(SCC(=O)N3CCCCC3)nc2c1 gave an activity change, negative = inhibition of 35%.
Compound CSc1nc(N2CCN(Cc3ccc4c(c3)OCO4)CC2)c2ccccc2n1 has an activity change, negative = inhibition of -16.7%.
For Cc1ccc(NC(=O)c2oc3ccccc3c2COC(C)C)cc1S(=O)(=O)N1CCOCC1, the activity change, negative = inhibition was 25%.
In the case of O=C(CSc1nc2c(c(=O)n1-c1ccc(Br)cc1)SCC2)NCc1ccco1, the activity change, negative = inhibition is reported as 29.2%.
Work on Cc1ccc(CNC(=O)CSc2c3c(nc4ccc(Cl)cc24)CCCC3)o1 yielded an activity change, negative = inhibition of 106%.
CC(C)c1c(O)c2c(n(-c3ccccc3)c1=O)CCCC2 showed an activity change, negative = inhibition of -21.1%.
In the case of O=C(Nc1cccc(S(=O)(=O)NC2=NCCC2)c1)C1CC(=O)N(c2ccc3c(c2)OCCO3)C1 (stereo not given), the activity change, negative = inhibition is reported as -66.7%.
C[C@@H]1CC=C[C@H]2[C@H]1C(=O)N(Cc1ccccc1)[C@H]2c1cccc([N+](=O)[O-])c1 gave an activity change, negative = inhibition of 162%.
Compound COc1cc(NC(=O)c2cc3c(Cl)nc4ccccc4c3s2)cc(OC)c1OC has an activity change, negative = inhibition of 60%.
Compound O=C(Nc1ccc(Cl)c(Cl)c1)c1cccc(S(=O)(=O)NCc2cccnc2)c1 has an activity change, negative = inhibition of -10%.
With Cc1ccc(NC(=O)C2CCC(C(C)(C)C)CC2)cc1S(=O)(=O)N1CCOCC1 (stereo not given) the activity change, negative = inhibition was -100%.
O=C(NNc1ccccc1)C(=O)NNS(=O)(=O)c1ccc(CCCl)cc1 showed an activity change, negative = inhibition of 90%.
CCCc1nc2c(=O)n(C)c(=O)nc-2n(C)n1 gave an activity change, negative = inhibition of 71.8%.
Work on COc1ccc(CNC(=O)C(C)n2ccc3cc(S(=O)(=O)N4CCCCCC4)ccc32)cc1 (stereo not given) yielded an activity change, negative = inhibition of 12.2%.
